Test results taken from PubChem BioAssay (NCI).
Compounds without any hit were thinned out: in the full panel of roughly 83,000, 20% have a hit.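 Single-concentration screen, 48 h exposure, 96-well plates. Endpoint: percent growth. Below 10 = active.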 Values without a mark were called inactive. The source made the active and inactive calls.

system: PC-3 prostate; experiment: NCI-60 one-dose screen, 48 h (100 = growth as untreated, 0 = no growth, -100 = all killed); conditions: 10 µM unless noted

SMILES	growth
Cc1c(C(=O)NCCC(=O)NO)sc2ncnc(Nc3ccc(F)c(Cl)c3)c12	104%
COc1cc2nc(-c3ccc(C(F)(F)F)cc3)cc(OCCCN3CCOCC3)c2cc1OC	42.1%
C=CCN1C(=O)/C(=C/C(=O)OC)S/C1=N\NC(=O)c1cc2ccc1/C=C\c1ccc(cc1)/C=C\2	48.4%

system: SK-MEL-5 melanoma; experiment: as above; conditions: 10 µM unless noted

SMILES	growth
CCCOc1ccc(/C=N/Nc2cc(C)nc3ccc(Br)cc23)cc1	100%
O=C(O)c1ccc(NCc2cn(-c3ccc(C(F)(F)F)cc3)nc2-c2ccc(C(=O)O)cc2)cc1	103%
CCCNC(=O)Oc1ccc(/C(=C(\C)c2ccccc2)c2ccc(OCCCN(C)C)cc2)cc1	86.2%
O=C(/C=C/c1ccc(Cl)cc1)c1ccc(NC(=O)N2CCN(c3cc4c(cc3F)c(=O)c(C(=O)O)cn4C3CC3)CC2)cc1	93.6%
COc1ccc(-c2nc([C@@H](C)Sc3nc(N)cc(N)n3)c(C)s2)cc1OCCN1CCOCC1	82.2%
N#C/C(=C\c1ccc(Cl)cc1)n1nnc2cc(F)c(F)cc21	8.38% (active)
O=C(c1nc2ccccc2[nH]1)C1C(c2ccc(Br)cc2)C2CC3CCCC[C@H]3N2[C@@]12C(=O)Nc1cc(Cl)ccc12 (stereo partly specified)	51%
Oc1cccc(CCc2ccc(Oc3cc(CCc4cccc(O)c4)cc(O)c3O)cc2)c1	70.2%
CN(CCN(C)c1ccc(C(=N)N)cc1)c1ccc(C(=N)N)cc1	92%
Cc1c(C(=O)NCCC(=O)NO)sc2ncnc(Nc3ccc(F)c(Cl)c3)c12	102%

system: UACC-62 melanoma; experiment: as above; conditions: 10 µM unless noted

SMILES	growth
Cc1cc(C)c(S(=O)(=O)Oc2ccccc2[N+](=O)[O-])c(C)c1	24.5%
COc1ccc2nc(-c3ccc(-c4noc(-c5cc(OC)c(OC)c(OC)c5)n4)cc3)[nH]c2c1	99.8%
CCCCCN1C=C/C(=C\C(=O)N(C)c2ccc(Oc3ccccc3)cc2)c2ccccc21	76.9%
COc1cc2oc(-c3cccc(C(=O)Nc4ccccc4)c3)cc(=O)c2c(O)c1OC	38.9%
c1ccc2c(-c3nccs3)c[nH]c2c1	93.5%
NS(=O)(=O)c1ccc(CCN2C(=O)C=CC2=O)cc1	104%
C/C(=N\Nc1cc(C)nc2ccc(Br)cc12)c1ccc([N+](=O)[O-])cc1	89.6%
CCCCCCNC(=O)Oc1ccc(/C(=C(\C)c2ccccc2)c2ccc(OCCN3CCCCC3)cc2)cc1	5.21% (active)
O=C1c2ccccc2C(=O)c2c([N+](=O)[O-])ccc(Cl)c21	96.5%
O=C1Nc2cc(Cl)ccc2/C1=C\c1c(-c2ccc(F)cc2)nc2ccccn12	10.6%
CSc1nc2sc3cccc(Cl)c3n2c(=N)c1C#N	90%
Cc1cccc(C)c1N=c1oc2ccc(Cl)cc2nc1-c1ccccc1O	81.3%
C=C(C)[C@@H]1CC[C@]2(C(=O)N3CCN(C)CC3)CC[C@]3(C)[C@H](CC[C@@H]4[C@@]5(C)CC[C@H](OCCC#N)C(C)(C)[C@@H]5CC[C@]43C)[C@@H]12	110%
Cc1cc2nc3c4ccc(Br)cc4n(CCN(C)C)c3nc2cc1C	13.1%
CN(C)CCC(=O)c1ccc([N+](=O)[O-])cc1	98.6%
CCN1CCN(CCNc2nccc(-c3c(-c4cccc(OC)c4)nc4occn34)n2)S1(=O)=O	27.5%
NS(=O)(=O)c1ccc(CCN2C(=O)c3cc(Cl)c(Cl)cc3C2=O)cc1	103%
COc1ccc(-c2cnc3c(-c4cccc5cnccc45)cnn3c2)cc1	59.3%
C=C1C(=O)O[C@H]2[C@H]1CC/C(CNC(=O)/C=C/c1ccccc1)=C\CC[C@@]1(C)O[C@@H]21	-81.6% (active)
COc1ccc(-c2nc(S(=O)(=O)c3ccccc3)c(S(=O)CC(=O)N3CCC(C)CC3)o2)cc1 (stereo unspecified)	17.9%
COC(=O)/C=C1\S/C(=N\NC(=O)c2cc3ccc2/C=C\c2ccc(cc2)/C=C\3)N(c2ccccc2)C1=O	25.2%
NC(=NCCCOc1ccc(F)cc1)Nc1ccc(I)cc1	82.8%
COc1cc(C(=O)Nc2cc3c(cc2Oc2cc(C)cc(C)c2)C(=O)N(C)[C@@H](CC(=O)N(C)O)C(=O)N3)c(Br)c(OC)c1OC	-69% (active)
